PI5P4K alpha inh = qHTS for Inhibitors of phosphatidylinositol 5-phosphate 4-kinase (PI5P4K); Phosphatidylinositol 5-phosphate 4-kinase type-2 alpha (Homo sapiens), P48426; PI5P4Kalpha enzyme, ADP-Glo luminescence, 60 min; stronger effect = lower value; max response, %; 1.2% of 330,000 active; AID 652105, 2013; active = max response of -50% or lower; inconclusive = between -30% and -50%; inactive = -30% or higher; note: value at the top dose of about 77 µM; % is set by controls: 0 for no effect and ±100 for the full control effect
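Luminescence from ADP-Glo served as readout of PI5P4Kalpha activity in a qHTS format. Reaction: enzyme, substrate, compound, ATP at 5 microM final, 60 min at RT.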
Pol eta inh-1 = qHTS for Inhibitors of Polymerase Eta; recombinant Pol eta, fluorescent DNA replication assay; 1.2% of 390,000 active; Potency, µM (top dose mostly 114 µM), for the others: at the highest dose activity change, negative = inhibition, usual class: inhibitors; DNA polymerase eta (Homo sapiens), Q9Y253; note: potency is the fitted concentration of half-maximal effect; % is set by controls: 0 for no effect and ±100 for the full control effect
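Pol eta (10 nM) was preincubated with compounds for 15 min at room temperature, after which fluorescent replication substrate (50 nM final) was added to start the reaction. Fluorescence was read kinetically at 0 and 10 min.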
Pol iota inh = qHTS for Inhibitors of Polymerase Iota; 1% of 390,000 active; Pol iota fluorescent replication assay, 10 min; Potency, µM (top dose mostly 115 µM), inactives show top-dose activity, negative = inhibition, hits mostly inhibitors; DNA polymerase iota (Homo sapiens), Q9UNA4; note: potency is the fitted concentration of half-maximal effect
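Pol iota at 10 nM preincubated 15 min with compounds at room temperature; reaction started with fluorescent substrate, 50 nM final. Fluorescence read kinetically at 0 and 10 min; buffer-only wells as negative control.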
Pol kappa inh-1 = qHTS for Inhibitors of Polymerase Kappa | purified Pol kappa, fluorescent DNA synthesis assay, 10 min | Potency, µM (doses to about 107 µM), for the others: at the top dose activity, negative = inhibition, hits mostly inhibitors | 0.53% of 400,000 active; note: potency is the fitted concentration of half-maximal effect; % is set by controls: 0 for no effect and ±100 for the full control effect
Target sequence (Q9UBT6 whole entry, looked up): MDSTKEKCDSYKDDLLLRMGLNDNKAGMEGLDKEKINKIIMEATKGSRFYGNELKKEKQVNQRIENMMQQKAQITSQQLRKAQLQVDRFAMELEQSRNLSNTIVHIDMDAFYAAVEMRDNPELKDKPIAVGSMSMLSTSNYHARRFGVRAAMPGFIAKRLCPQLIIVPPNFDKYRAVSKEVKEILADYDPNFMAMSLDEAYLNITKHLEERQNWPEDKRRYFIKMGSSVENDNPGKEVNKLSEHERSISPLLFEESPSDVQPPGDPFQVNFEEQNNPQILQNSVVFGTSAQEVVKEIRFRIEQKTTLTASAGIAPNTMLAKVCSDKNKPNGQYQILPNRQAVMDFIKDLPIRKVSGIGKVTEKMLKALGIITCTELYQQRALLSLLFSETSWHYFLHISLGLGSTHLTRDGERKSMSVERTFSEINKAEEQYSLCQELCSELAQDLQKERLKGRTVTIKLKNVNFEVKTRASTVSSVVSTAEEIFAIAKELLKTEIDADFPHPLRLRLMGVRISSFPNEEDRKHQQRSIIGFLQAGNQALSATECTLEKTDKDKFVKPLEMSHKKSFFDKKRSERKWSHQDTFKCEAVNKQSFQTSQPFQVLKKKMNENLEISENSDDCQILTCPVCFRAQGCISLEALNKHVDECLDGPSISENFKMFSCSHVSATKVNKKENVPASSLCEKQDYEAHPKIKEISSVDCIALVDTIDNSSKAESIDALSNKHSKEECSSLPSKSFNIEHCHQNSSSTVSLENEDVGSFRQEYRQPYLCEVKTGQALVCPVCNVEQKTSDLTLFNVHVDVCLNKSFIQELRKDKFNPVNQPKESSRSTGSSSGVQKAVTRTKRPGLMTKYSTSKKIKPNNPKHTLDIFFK
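Here, compound and 10 nM enzyme are combined for 15 min at room temperature; adding 50 nM substrate (final) starts DNA synthesis, tracked by fluorescence at 0 and 10 min against buffer-only wells.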
POLB inh = qHTS Assay for Inhibitors of DNA Polymerase Beta | Pol beta primer extension/strand displacement, fluorescence kinetic | 1.3% of 340,000 active | Potency, µM (doses to about 114 µM), for inactives: at the top dose activity change, negative = inhibition, hits mostly inhibitors | AID 485314, 2010 | P06746; note: potency is the fitted concentration of half-maximal effect; % is set by controls: 0 for no effect and ±100 for the full control effect
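Pol beta (10 nM) and compounds were preincubated 15 min at room temperature, then 50 nM substrate (final) started primer extension/strand displacement. Reads were taken at 0 and 10 min; concentration-response data were fitted to a four-parameter Hill equation.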
WRN inhibitor = qHTS for Inhibitors of WRN Helicase; Bifunctional 3'-5' exonuclease/ATP-dependent helicase WRN (Homo sapiens), Q14191; WRN helicase unwinding, fluorescent forked duplex, kinetic; Potency, µM (top dose mostly 114 µM), for the others: top-dose activity change, negative = inhibition, usual class: inhibitors; 0.46% of 360,000 active; AID 651768, 2012; note: potency is the fitted concentration of half-maximal effect; % is set by controls: 0 for no effect and ±100 for the full control effect; nearly all actives have a fitted effect of over 55% in size
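Primary qHTS, 1536-well format. 20 nM WRN + compound, 15 min RT; start with 100 nM forked fluorophore/quencher duplex, 2 mM ATP (final); kinetic read ex 525/em 598 nm.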
TbPGK inh = qHTS for inhibitors of Phosphogylcerate Kinase: Hit Validation Screen; AID 686980, 2013; shares compounds with Pol kappa inh-1; TbPGK coupled GAPDH assay, Kinase-Glo luminescence; Potency, µM (titrated, usually from 57.5 µM), inactives show top-dose activity change, negative = inhibition, most hits filed as inhibitors; 79% of 500 active; note: potency is the fitted concentration of half-maximal effect; % is set by controls: 0 for no effect and ±100 for the full control effect; nearly all actives have a fitted effect of over 65% in size
POLI cherry-pick = qHTS for Inhibitors of Polymerase Iota: Confirmatory Assay for Cherry-picked Compounds. shares compounds with Pol kappa inh-1. Potency, µM, actives largely listed as inhibitors. 77% of 1,500 active. AID 720496, 2013. Pol iota primer extension, TAMRA/BHQ fluorescence; note: potency is the fitted concentration of half-maximal effect
Pol kappa inh-2 = qHTS for Inhibitors of Polymerase Kappa: Confirmatory Assay for Cherry-picked Compounds. Potency, µM, actives largely listed as inhibitors. AID 720501, 2013. shares compounds with Pol eta inh-1. purified Pol-kappa, fluorescent strand-displacement substrate. 76% of 920 active; note: potency is the fitted concentration of half-maximal effect
Pol eta inh-2 = qHTS for Inhibitors of Polymerase Eta: Confirmatory Assay for Cherry-picked Compounds; shares compounds with Pol eta inh-1; Pol eta primer extension, TAMRA/BHQ fluorescence, 10 min; Potency, µM, most hits filed as inhibitors; 64% of 2,600 active; note: potency is the fitted concentration of half-maximal effect
* hit, by the source's call; ? = inconclusive; nt = no result shown; ! = a repeat was not active; [ ] = dose if it differs, or a comment. Compounds with a hit are over-represented: about 2.8% of the library has one in this group of screens. Unless noted, calls come from the whole dose curve; as a rule, active = well fitted curve in the direction sought with a large enough effect; inconclusive = small, poorly fitted or top-dose-only effect, or another doubt; inactive = no such curve, though single readings can be large; an effect the other way counts as inactive or inconclusive.

SMILES	PI5P4K alpha inh	Pol eta inh-1	Pol iota inh	Pol kappa inh-1	POLB inh	WRN inhibitor	POLI cherry-pick	Pol eta inh-2	others
Cc1ccc(S(=O)(=O)/N=C2\C=C(NS(=O)(=O)c3ccccc3)C(=O)c3ccccc32)c(C)c1	-10	-3%	?	-9%	nt	-22%	nt	nt
Oc1ccc(CNc2cccnc2)c2cccnc12	nt	nt	nt	nt	nt	nt	?	nt
CC(=C\C(=O)O)/C(=C/c1ccc(C)o1)C(=O)O	3	7.9µM*	?	?	20µM*	-18%[11.6 µM]	34*	21*
O=C(CCNC(=O)c1ccccc1Cl)NCC(c1ccc(F)cc1)N1CCOCC1 (stereo unspecified)	-2	-13%	-5%	-9%	nt	10%	nt	nt
C=CCc1cc(/C=C/c2nc(O)c([N+](=O)[O-])c(=O)[nH]2)cc(OC)c1O	-64*	11µM*	?	79µM*	25µM*	45µM*	?	30*
CC(=O)c1ccccc1NS(=O)(=O)c1cccc2nonc12	2	10%	-9%	2%	-20%	3%	nt	nt
CC1(C)C(=O)Nc2ccccc2N1C(=O)COC(=O)c1cc(Cl)cc(Cl)c1	-24	-16%	?	-6%	nt	-20%	nt	nt
CCOC(=O)C1=C(C)N(C[C@@H]2CC[C@@H](Cc3ccc(-c4ccccc4)cc3)O2)C(=O)NC1c1ccc(SCc2ccco2)c([N+](=O)[O-])c1 (stereo partly specified)	-70*	13µM*	?	?	nt	?	60*	48*	Pol kappa inh-2=17*
N#C/C(=C\c1ccc(O)c(O)c1)C(=O)c1ccc(O)c(O)c1	-60*	0.13µM*!	1.1µM*	0.34µM*	0.063µM*	0.17µM*	0.75*	0.67*	TbPGK inh=0.33µM*;Pol kappa inh-2=0.38*
CC(=O)c1cccc(CN2CCC(C(=O)Nc3cccc(-c4ccn[nH]4)c3)CC2)c1	6	-11%	-3%	-9%	3%	?	nt	nt
N#C/C(=C\c1ccc(-c2ccc(C(=O)O)cc2)o1)C(=O)Nc1ccc(F)cc1	-29	5.6µM*	10µM*	56µM*	?	56µM*	27*	27*
Cc1ccccc1NC(=O)CSc1ccsc1[N+](=O)[O-]	-90*	2.8µM*	11µM*	35µM*	20µM*	50µM*	19*	17*
CC1(OC(=O)c2ccc(Cl)nc2)C(=O)C=C2C=C3CCCN3C=C2C1=O (stereo unspecified)	?	14µM*	?	50µM*	25µM*	?	67*	48*
Oc1ccc(C[C@H]2CNCCN2CCc2cccc3ccccc23)cc1	2	-10%	?	-14%	nt	4%	nt	nt	TbPGK inh=?
COC(=O)[C@H]1[C@@H]2C[C@H]3c4[nH]c5ccccc5c4CCN3C[C@@H]2CC[C@@H]1O	nt	nt	nt	-4%[19.4 µM]	nt	nt	nt	nt
COc1cc(/C=N/NC(=S)Nc2cccc(S(=O)(=O)N(C)C)c2)cc(OC)c1O	22	-16%	-23%	-2%	-11%	-10%	nt	nt
COc1cc(/C=C(\CCC(=O)O)c2nc3ccccc3s2)ccc1OCC(=O)Nc1c(Cl)cccc1Cl	-16	?	16%	-15%	nt	?	38*	76*	TbPGK inh=10µM*
Cc1cccc(C)c1-n1nnnc1-c1nc2cc3ccccc3cc2[nH]c1=O	-13	nt	nt	nt	nt	-10%	nt	nt
CCCSc1nc(C)c(-c2csc(C(C#N)=C3CCCC3)n2)cc1C#N	nt	45µM*	?	?	-103%	?	67*	34*
CCC(=O)N1CCc2cc(Br)cc(S(=O)(=O)CCC(=O)NCc3ccc(F)cc3)c21	nt	-6%	15%	8%	11%	nt	nt	nt
CN(C)CCNC(=O)c1cccc2nc3cccc(F)c3nc12	3	?	89µM*	?	nt	-18%[11.6 µM]	42*	nt	Pol kappa inh-2=17*
O=C(O)Cc1ccc(NC(=O)c2ccc3c(c2)C(=O)N(Cc2ccco2)C3=O)cc1	-22	4µM*	11µM*	?	-7%	40µM*	60*	24*
O=[N+]([O-])c1cc(/C=N/Nc2nc3ccccc3[nH]2)c(O)cc1O	-73*	4.5µM*	45µM*	40µM*	20µM*	?	?	?
COc1ccc(NC(=O)CN2C(=O)CSc3ccc(S(=O)(=O)N(C)C)cc32)cc1Cl	nt	-9%	-1%	12%	7%	nt	nt	nt
Cc1cc(/C=C(\C#N)C(=O)NCc2ccco2)c(C)n1-c1ccc(C(=O)O)cc1	-5	20µM*	40µM*	?	?	-11%	67*	27*
CSc1cccc(NC(=O)CCNS(=O)(=O)c2ccc3[nH]c(=O)oc3c2)c1	2	0%	?	?	-24%	-14%	nt	nt
COC(=O)c1cc(NC(=O)CN(c2ccccc2)S(=O)(=O)N(C)C)ccc1Cl	nt	-24%	16%	-2%	-8%	nt	nt	nt
CN(C)S(=O)(=O)c1cccc(NC(=S)N/N=C/c2ccc(O)c(O)c2O)c1	-97*	?	?	?	-11%	28µM*	13*	19*
O=C(O)COC(=O)C1C(c2ccccc2)C(C(=O)O)C1c1ccccc1 (stereo unspecified)	-4	-9%	-4%	0%	-2%	-3%	nt	nt
O=C(O)c1cc(O)c2c(c1)C(=O)c1cccc(O)c1C2=O	-91*	50µM*	40µM*	50µM*	11µM*	27µM*	67*	76*	Pol kappa inh-2=47*
